# Data reported in publication PMC11062922 (Nature Chemical Biology, 2023).
# Like-named read-outs stand apart in the source and are kept apart here.
# System: PKN1
# Conditions: read-out: apparent Kd, n = 1
substance,measurement,setting,value
Lestaurtinib,potency estimated from few doses,"compound concentrations:100 nM and 1000 nM (sheet 'Lestaurtinib' of Supplementary Table 1),run:Lestaurtinib_02364_R2,Plate:MR002",487 nM
same,potency estimated from few doses,"compound concentrations:100 nM and 1000 nM (sheet 'Lestaurtinib' of Supplementary Table 1),run:Lestaurtinib_02364_R3,Plate:MR002",408 nM
same,potency estimated from few doses,"compound concentrations:100 nM and 1000 nM (sheet 'Lestaurtinib' of Supplementary Table 1),run:Lestaurtinib_02367_R1,Plate:MR003",440 nM
same,potency estimated from few doses,"compound concentrations:100 nM and 1000 nM (sheet 'Lestaurtinib' of Supplementary Table 1),run:Lestaurtinib_02367_R2,Plate:MR003",488 nM
same,potency estimated from few doses,"compound concentrations:100 nM and 1000 nM (sheet 'Lestaurtinib' of Supplementary Table 1),run:Lestaurtinib_02381_R1,Plate:MR004",350 nM
same,potency estimated from few doses,"compound concentrations:100 nM and 1000 nM (sheet 'Lestaurtinib' of Supplementary Table 1),run:Lestaurtinib_02381_R2,Plate:MR004",390 nM
same,potency estimated from few doses,"compound concentrations:100 nM and 1000 nM (sheet 'Lestaurtinib' of Supplementary Table 1),run:Lestaurtinib_02381_R3,Plate:MR004",242 nM
same,potency estimated from few doses,"compound concentrations:100 nM and 1000 nM (sheet 'Lestaurtinib' of Supplementary Table 1),run:Lestaurtinib_02407_R1,Plate:MR005",519 nM
same,potency estimated from few doses,"compound concentrations:100 nM and 1000 nM (sheet 'Lestaurtinib' of Supplementary Table 1),run:Lestaurtinib_02422_R1,Plate:MR006",327 nM
same,potency estimated from few doses,"compound concentrations:100 nM and 1000 nM (sheet 'Lestaurtinib' of Supplementary Table 1),run:Lestaurtinib_02422_R2,Plate:MR006",52.5 nM
same,potency estimated from few doses,"compound concentrations:100 nM and 1000 nM (sheet 'Lestaurtinib' of Supplementary Table 1),run:Lestaurtinib_02437_R1,Plate:MR007",578 nM
same,potency estimated from few doses,"compound concentrations:100 nM and 1000 nM (sheet 'Lestaurtinib' of Supplementary Table 1),run:Lestaurtinib_02437_R2,Plate:MR007",490 nM
same,potency estimated from few doses,"compound concentrations:100 nM and 1000 nM (sheet 'Lestaurtinib' of Supplementary Table 1),run:Lestaurtinib_02438_R1,Plate:MR008",516 nM
same,potency estimated from few doses,"compound concentrations:100 nM and 1000 nM (sheet 'Lestaurtinib' of Supplementary Table 1),run:Lestaurtinib_02438_R2,Plate:MR008",520 nM
same,potency estimated from few doses,"compound concentrations:100 nM and 1000 nM (sheet 'Lestaurtinib' of Supplementary Table 1),run:Lestaurtinib_02438_R3,Plate:MR008",483 nM
same,potency estimated from few doses,"compound concentrations:100 nM and 1000 nM (sheet 'Lestaurtinib' of Supplementary Table 1),run:Lestaurtinib_02443_R1,Plate:MR009",429 nM
same,potency estimated from few doses,"compound concentrations:100 nM and 1000 nM (sheet 'Lestaurtinib' of Supplementary Table 1),run:Lestaurtinib_02443_R2,Plate:MR009",415 nM
same,potency estimated from few doses,"compound concentrations:100 nM and 1000 nM (sheet 'Lestaurtinib' of Supplementary Table 1),run:Lestaurtinib_02443_R3,Plate:MR009",397 nM
same,potency estimated from few doses,"compound concentrations:100 nM and 1000 nM (sheet 'Lestaurtinib' of Supplementary Table 1),run:Lestaurtinib_02473_R1,Plate:MR010",430 nM
same,potency estimated from few doses,"compound concentrations:100 nM and 1000 nM (sheet 'Lestaurtinib' of Supplementary Table 1),run:Lestaurtinib_02473_R2,Plate:MR010",385 nM
same,potency estimated from few doses,"compound concentrations:100 nM and 1000 nM (sheet 'Lestaurtinib' of Supplementary Table 1),run:Lestaurtinib_02482_R1,Plate:MR011",508 nM
same,potency estimated from few doses,"compound concentrations:100 nM and 1000 nM (sheet 'Lestaurtinib' of Supplementary Table 1),run:Lestaurtinib_02482_R2,Plate:MR011",460 nM
same,potency estimated from few doses,"compound concentrations:100 nM and 1000 nM (sheet 'Lestaurtinib' of Supplementary Table 1),run:Lestaurtinib_02482_R3,Plate:MR011",432 nM
same,potency estimated from few doses,"compound concentrations:100 nM and 1000 nM (sheet 'Lestaurtinib' of Supplementary Table 1),run:Lestaurtinib_02487_R3,Plate:MR012",500 nM
same,potency estimated from few doses,"compound concentrations:100 nM and 1000 nM (sheet 'Lestaurtinib' of Supplementary Table 1),run:Lestaurtinib_02496_R1,Plate:MR013",473 nM
same,potency estimated from few doses,"compound concentrations:100 nM and 1000 nM (sheet 'Lestaurtinib' of Supplementary Table 1),run:Lestaurtinib_02496_R2,Plate:MR013",455 nM
same,potency estimated from few doses,"compound concentrations:100 nM and 1000 nM (sheet 'Lestaurtinib' of Supplementary Table 1),run:Lestaurtinib_02496_R3,Plate:MR013",459 nM
same,potency estimated from few doses,"compound concentrations:100 nM and 1000 nM (sheet 'Lestaurtinib' of Supplementary Table 1),run:Lestaurtinib_02566_R1,Plate:MR014",512 nM
same,potency estimated from few doses,"compound concentrations:100 nM and 1000 nM (sheet 'Lestaurtinib' of Supplementary Table 1),run:Lestaurtinib_02566_R3,Plate:MR014",539 nM
same,potency estimated from few doses,"compound concentrations:100 nM and 1000 nM (sheet 'Lestaurtinib' of Supplementary Table 1),run:Lestaurtinib_02572_R1,Plate:MR015",628 nM
same,potency estimated from few doses,"compound concentrations:100 nM and 1000 nM (sheet 'Lestaurtinib' of Supplementary Table 1),run:Lestaurtinib_02572_R2,Plate:MR015",517 nM
same,potency estimated from few doses,"compound concentrations:100 nM and 1000 nM (sheet 'Lestaurtinib' of Supplementary Table 1),run:Lestaurtinib_02572_R3,Plate:MR015",559 nM
same,potency estimated from few doses,"compound concentrations:100 nM and 1000 nM (sheet 'Lestaurtinib' of Supplementary Table 1),run:Lestaurtinib_02577_R2,Plate:MR016",613 nM
same,potency estimated from few doses,"compound concentrations:100 nM and 1000 nM (sheet 'Lestaurtinib' of Supplementary Table 1),run:Lestaurtinib_02577_R3,Plate:MR016",470 nM
same,potency estimated from few doses,"compound concentrations:100 nM and 1000 nM (sheet 'Lestaurtinib' of Supplementary Table 1),run:Lestaurtinib_02584_R1,Plate:MR017",493 nM
same,potency estimated from few doses,"compound concentrations:100 nM and 1000 nM (sheet 'Lestaurtinib' of Supplementary Table 1),run:Lestaurtinib_02584_R2,Plate:MR017",437 nM
same,potency estimated from few doses,"compound concentrations:100 nM and 1000 nM (sheet 'Lestaurtinib' of Supplementary Table 1),run:Lestaurtinib_02584_R3,Plate:MR017",508 nM
same,potency estimated from few doses,"compound concentrations:100 nM and 1000 nM (sheet 'Lestaurtinib' of Supplementary Table 1),run:Lestaurtinib_02601_R1,Plate:MR018",580 nM
same,potency estimated from few doses,"compound concentrations:100 nM and 1000 nM (sheet 'Lestaurtinib' of Supplementary Table 1),run:Lestaurtinib_02601_R2,Plate:MR018",523 nM
same,potency estimated from few doses,"compound concentrations:100 nM and 1000 nM (sheet 'Lestaurtinib' of Supplementary Table 1),run:Lestaurtinib_02601_R3,Plate:MR018",615 nM
same,potency estimated from few doses,"compound concentrations:100 nM and 1000 nM (sheet 'Lestaurtinib' of Supplementary Table 1),run:Lestaurtinib_02606_R3,Plate:MR019",534 nM
same,potency estimated from few doses,"compound concentrations:100 nM and 1000 nM (sheet 'Lestaurtinib' of Supplementary Table 1),run:Lestaurtinib_02624_R1,Plate:MR020",496 nM
